Source: PubChem BioAssay (NCATS)
Records with an inconclusive call do not appear. Entries that show only a call come without a potency. Values without a mark were called inactive. Activity calls are given as the source filed them. Calls come from the whole dose curve; as a rule, active = well fitted inhibition curve with a large enough effect; inconclusive = small, poorly fitted or top-dose-only effect; inactive = flat fitted curve, though single readings scatter.

target: Calcium and integrin-binding protein 1 (Homo sapiens) (UniProt Q99828); experiment: Primary qHTS for Identification of Calcium Integrin Binding Protein 1 (CIB1) Competitor (AID 1508620); details: CIB1-GST / FITC-alphaIIb peptide fluorescence polarization; series mostly up to 114 µM;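 note: GST tagged CIB1 binding a fluorescein labelled alphaIIb integrin peptide tracer; top concentration of the series differs between compounds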
Outline: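 CIB1-GST (1 uM final) and compound incubated 15 min at room temperature before adding FITC-alphaIIb peptide tracer (100 nM final). Competition for binding read by fluorescence polarization (ex 480, em 540) after another 15 min at room temperature.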

Sequence of Calcium and integrin-binding protein 1 (Homo sapiens) (Q99828 whole entry, looked up): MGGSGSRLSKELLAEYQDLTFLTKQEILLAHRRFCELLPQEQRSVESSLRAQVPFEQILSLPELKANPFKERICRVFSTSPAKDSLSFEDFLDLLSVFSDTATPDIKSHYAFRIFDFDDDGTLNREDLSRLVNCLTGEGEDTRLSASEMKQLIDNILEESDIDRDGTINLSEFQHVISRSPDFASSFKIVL

Structure (SMILES)	Potency	activity change, negative = inhibition
COc1cccc(-c2cc(NCc3ccc4c(c3)OCO4)nc(N)n2)c1	inactive	
CC1(C)CC[C@]2(C(=O)O[C@@H]3O[C@H](CO[C@@H]4O[C@H](CO)[C@@H](O)[C@H](O)[C@H]4O[C@@H]4O[C@H](CO)[C@H](O)[C@H](O)[C@H]4O)[C@@H](O)[C@H](O[C@@H]4O[C@H](CO)[C@@H](O)[C@H](O)[C@H]4O)[C@H]3O)CC[C@]3(C)C(=CCC4[C@@]5(C)CC[C@H](O[C@@H]6OC[C@@H](O)[C@H](O)[C@H]6O)[C@@](C)(C(=O)O)C5CC[C@]43C)[C@@H]2C1 (stereo not given in full)		0.475% [at 12.4 µM]
C[C@H](C(=O)NC1CCCC1)N(C(=O)Cn1nnc(-c2ccc3c(c2)OCO3)n1)C1CCCCC1	inactive	
CC1(C)CC[C@]2(C(=O)O)CC[C@]3(C)C(=CCC4[C@@]5(C)CC[C@H](O[C@@H]6O[C@H](CO)[C@@H](O)[C@H](O)[C@H]6O[C@@H]6O[C@H](CO)[C@@H](O)[C@H](O)[C@H]6O)[C@@](C)(CO)C5CC[C@]43C)[C@@H]2C1 (stereo not given in full)	inactive	
C=C1CN(Cc2ccc(C(=O)Nc3ccccc3N)cc2)C(=O)c2ccccc21	inactive	
CNC(=S)NS(=O)(=O)c1cc(CCNC(=O)c2cc(Cl)ccc2OC)ccc1OC	inactive	
CC1C=CC2CCCCC2C1CCC1CC(O)CC(=O)O1 (stereo not given)	inactive	
C=C(CO[C@@H]1O[C@H](CO[C@@H]2OC[C@](O)(CO)[C@H]2O)[C@@H](O)[C@H](O)[C@H]1O)C1Cc2cc(C(C)=O)ccc2O1 (stereo not given in full)	inactive	
C=C(C(=O)OC)C1C(O)CC2(C)C(O)CCC(=O)C2C1O (stereo not given)	inactive	
Cc1ccccc1-n1c([C@H](C)Nc2nc(N)nc3nc[nH]c23)nc2cccc(C)c2c1=O	inactive	
O=C(N/N=C/c1ccc(O)c(O)c1)c1cc2ccccc2cc1O	inactive	
COC(=O)N[C@H](C(=O)N1[C@@H]2CC[C@@H](C2)[C@H]1c1nc2ccc(-c3ccc4c(c3)C(F)(F)c3cc(-c5cnc([C@@H]6CCC7(CC7)N6C(=O)[C@@H](NC(=O)OC)C(C)C)[nH]5)ccc3-4)cc2[nH]1)C(C)C	inactive	
C[C@@H]1CCN(C(=O)N2CCCC2)C[C@@H]1N(C)c1ncnc2[nH]ccc12	inactive	
Nc1ccc(-c2cccc3c(=O)cc(N4CCOCC4)oc23)cc1	inactive	
Cc1ccccc1CN1C2=NCCN2C(=O)C2=C1CCN(Cc1ccccc1)C2	inactive	
COc1ccc(CCO[C@@H]2CCCC[C@H]2N2CC[C@@H](O)C2)cc1OC	inactive	
Cc1ccc(C(=O)Nc2noc3ccccc23)cc1	inactive	
C[C@@H]([C@@H](O)c1ccc(O)cc1)N1CCC(O)(c2ccccc2)CC1	inactive	
CC(C)=CCC/C(C)=C/CC/C(C)=C/COC1OC(COC2OCC(OC3OCC(O)C(O)C3O)C(O)C2O)C(O)C(OC2OC(C)C(OC3OC(C)C(OC4OCC(OC5OC(C)C(O)C(O)C5O)C(O)C4O)C(O)C3O)C(O)C2O)C1O (stereo not given)		4.51% [at 12.4 µM]
OCc1ccc(O[C@@H]2O[C@H](CO)[C@@H](O)[C@H](O)[C@H]2O)cc1	inactive	

Structure (SMILES)	Potency	activity change, negative = inhibition
CC1(O)CCCC2(C)C1CCC13CC(CO)C(CCC12)C3 (stereo not given)	inactive	
CC1OC(OC2CCC3(C)C(CCC4(C)C3CC=C3C5CC(C)(C)CCC5(C(=O)OC5OC(CO)C(O)C(O)C5O)CCC34C(=O)O)C2(C)C)C(O)C(O)C1O (stereo not given)	inactive	
CC(C)(C)CCN1C[C@@H]2C(CNC(=O)c3cc(Cl)cc(Cl)c3)[C@@H]2C1 (stereo not given in full)	inactive	
CC1(C)CCCC2(C)C1CC=C1C(=O)OC(O)C12O (stereo not given)	inactive	
CCCCc1ccc(C(=O)Nc2cc(-c3ccc(Cl)cc3)nn2-c2ccc(Cl)cc2)cc1	inactive	
COc1ccc([C@@]2(O)c3c(ccc(CC=C(C)C)c3O)NC(=O)[C@@H]2OC)cc1	inactive	
CC1(C)CC[C@]2(C(=O)O[C@@H]3O[C@H](CO[C@@H]4O[C@H](CO)[C@@H](O)[C@H](O)[C@H]4O[C@@H]4O[C@H](CO)[C@@H](O)[C@H](O)[C@H]4O)[C@@H](O)[C@H](O[C@@H]4O[C@H](CO)[C@@H](O)[C@H](O)[C@H]4O)[C@H]3O)CC[C@]3(C)C(=CCC4[C@@]5(C)CC[C@@H](O)[C@@](C)(C(=O)O[C@@H]6O[C@H](CO)[C@@H](O)[C@H](O)[C@H]6O)C5CC[C@]43C)[C@@H]2C1 (stereo not given in full)		-1.15% [at 12.4 µM]
C/C=C/C=C/[C@@H]1O[C@](O)([C@H](CC)C(=O)NC/C=C/C=C(\C)[C@@H](OC)[C@@H](C)C2OC(/C=C/C=C/C=C(\C)C(=O)c3c(O)cc[nH]c3=O)[C@H](O)[C@@H]2O)[C@H](O)[C@H](O)C1(C)C (stereo not given in full)	inactive	
CC1(C)CCCC2(C)C(C(=O)O)=CCC12 (stereo not given)	inactive	
Cc1cc(Nc2nc(NC(C)c3ncc(F)cn3)ncc2Cl)n[nH]1 (stereo not given)	inactive	
CCCCCCOc1cc2c(cc1N(C)c1ncc(C(=O)O)cn1)C(C)(C)CCC2(C)C	inactive	
CC(C(O)/C=C/C(C)(C)O)C1CCC2(C)C3C(=O)C=C4C(CCC(O)C4(C)C)C3(C)CCC12C (stereo not given)	inactive	
CC(Oc1cc(-n2cnc3ccc(CN4CCN(C)CC4)cc32)sc1C(N)=O)c1ccccc1C(F)(F)F (stereo not given)	inactive	
COc1cc(/C=C/CO)cc(OC)c1O[C@@H]1O[C@H](CO[C@@H]2O[C@H](CO)[C@@H](O)[C@H](O)[C@H]2O)[C@@H](O)[C@H](O)[C@H]1O	inactive	
NC(=O)[C@H](O[C@@H]1O[C@H](CO)[C@@H](O)[C@H](O)[C@H]1O)c1ccccc1	inactive	
C[C@@H]1O[C@@H](O[C@H]2[C@H](O)[C@@H](O)[C@H](OC3CCC4(C)C5CCC(C)(C(CO)OC6OC(CO)C(O)C(O)C6O)CC5=CCC4C3(C)C)O[C@@H]2CO)[C@H](O)[C@H](O)[C@H]1O (stereo not given in full)	inactive	
C/C=C/c1ccc2c(c1)[C@@H](C)[C@H](c1ccc(O)cc1)O2	inactive	
COc1cc2c(cc1OC)[C@@H]1[C@H](O)[C@@H](OC)C=C3CCN(C2)[C@H]31	inactive	
Cc1oc2ccccc2c1CNC(=O)NCc1cccs1	inactive	
COc1ccc(-c2cnc(-c3cccc4c3-c3ccccc3C4=O)o2)cc1	inactive	
